Screens (PubChem)
IDH1 R132H inh: human IDH1 R132H inhibition | IDH1-R132H enzyme, NADPH consumption, diaphorase/resazurin fluorescence | 0.093% of 390,000 active | Potency, µM (top dose mostly 76.6 µM), for inactives: at the top dose activity change, negative = inhibition, most hits filed as inhibitors; note: potency is the fitted concentration of half-maximal effect; % is set by controls: 0 for no effect and ±100 for the full control effect; nearly all actives have a fitted effect of over 65% in size
Target sequence (O75874 whole entry R132H, stated change not applied): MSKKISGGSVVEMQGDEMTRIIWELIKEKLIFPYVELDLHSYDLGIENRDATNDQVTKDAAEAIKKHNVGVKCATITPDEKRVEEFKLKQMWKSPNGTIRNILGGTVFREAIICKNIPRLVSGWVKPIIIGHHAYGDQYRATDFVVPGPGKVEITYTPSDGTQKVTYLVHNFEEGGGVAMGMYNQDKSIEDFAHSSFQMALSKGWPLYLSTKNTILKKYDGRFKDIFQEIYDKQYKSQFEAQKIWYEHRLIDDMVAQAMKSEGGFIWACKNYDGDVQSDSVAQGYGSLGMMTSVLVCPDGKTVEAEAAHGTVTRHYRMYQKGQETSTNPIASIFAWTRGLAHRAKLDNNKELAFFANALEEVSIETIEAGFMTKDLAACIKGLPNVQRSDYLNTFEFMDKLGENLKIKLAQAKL
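IDH1-R132H (0.5 ug/mL dispensed) in pH 7.5 Tris buffer was preincubated 30 min with compound, then given a substrate mix of 0.016 mM NADPH and 2 mM alpha-KG for 80 min at room temperature; remaining NADPH was read by diaphorase/resazurin fluorescence.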
S2 tox: reduces viability in counter-screen for ATXN expression inhibitors | 0.49% of 400,000 active | S2 cells (HEK-293 line with an ATXN2-luciferase reporter) viability, CellTiter-Fluor protease fluorescence, 24 h | Potency, µM (titrated, usually from 56.7 µM), hits mostly cytotoxic | AID 651635; note: potency is the fitted concentration of half-maximal effect; nearly all actives have a fitted effect of over 40% in size
LDHA inh: blocks human lactate dehydrogenase A. activity change, % (values are at about 110 or 230 µM). purified LDHA, NADH/diaphorase-resazurin fluorescence; active compounds read low. 0.15% of 480,000 active; in the data active = activity change below about -30%; inconclusive = mostly about -25% to -30%;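 note: plate controls were DMSO wells for no effect and wells without enzyme for full effect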
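LDH5 2 nM; NADH 0.06 mM, pyruvate 0.2 mM; 200 mM Tris pH 7.4, EDTA, Tween-20; 5 min RT. Detection: diaphorase 0.133 mg/mL + resazurin 37 µM, fluorescence ex540/em590 at 0 and 20 min; normalized to enzyme-free and DMSO wells.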
ATXN2 expr inh: reduces ATXN2 reporter expression in HEK-293 cells | HEK-293 ATXN2-luciferase reporter, luminescence, 24 h | Potency, µM (titrated, usually from 57 µM), without a hit: top-dose activity change, negative = inhibition, actives largely listed as inhibitors | 0.72% of 360,000 active | AID 1745845; note: potency is the fitted concentration of half-maximal effect; % is set by controls: 0 for no effect and ±100 for the full control effect; nearly all actives have a fitted effect of over 55% in size
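ATXN2-luciferase reporter cells (luciferase flanked by upstream and downstream ATXN2 gene portions) were treated 24 h at 37 °C with compounds at up to 57 uM. SteadyGlo luminescence gave expression; GF-AFC fluorescence gave viability.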
TGFb inhibitor: inhibitors of TGF-b signaling; 1.2% of 410,000 active; Potency, µM (top dose mostly 46.1 µM), without a hit: at the highest dose activity, negative = inhibition, actives largely listed as inhibitors; HepG2 CAGA-GFP TGF-b/SMAD3 reporter, GFP fluorescence, 18 h; TGF-beta stimulated, 500 pg/mL final; AID 588855; note: potency is the fitted concentration of half-maximal effect; % is set by controls: 0 for no effect and ±100 for the full control effect; nearly all actives have a fitted effect of over 65% in size
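HEPG2 CAGA-GFP, 1000 cells/well; 2 h settle, 37 C; cpd via pin tool; TGF-b 500 pg/mL final; 18 h, 37 C; GFP imaging ex488/em500-530; %Activity normalised to -TGF-b and +DMSO controls; CRC fit, curve class.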
HepG2 tox: kills HepG2 cells in TGF-b inhibitor counter-screen | Potency, µM (titrated, usually from 46.1 µM), for inactives: at the highest dose activity change, negative = cytotoxicity, hits mostly cytotoxic | 0.76% of 410,000 active | HepG2 CAGA-GFP viability, ATP luminescence, 18 h | AID 588856; note: potency is the fitted concentration of half-maximal effect
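CellTiter-Glo luminescence gave cytotoxicity after 18 hours at 37 degrees C. The cells were HepG2 CAGA-GFP in 1% FBS DMEM, stimulated with 500 pg/mL TGF-beta after compound addition. %Activity was normalised to no-cell wells (complete cell-killing) and DMSO (no toxicity), and curves were fitted and classified.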
An asterisk follows results filed as active; i = inactive; ? = inconclusive; / = no result given. Compounds with a hit are over-represented: about 2.2% of the library has one in this group of screens. Unless noted, calls come from the whole dose curve; as a rule, active = well fitted curve in the direction sought with a large enough effect; inconclusive = small, poorly fitted or top-dose-only effect, or another doubt; inactive = no such curve, though single readings can be large; an effect the other way counts as inactive or inconclusive.

SMILES | IDH1 R132H inh | S2 tox | LDHA inh | ATXN2 expr inh | TGFb inhibitor | HepG2 tox
CCOc1ccc2nc3ccc4[nH]onc4c3c2c1 | 3.9% | / | 4.8 | -17.3% | -4.1% | -39.4%
O=C(O)c1cc(Nc2cc(Cl)c3nonc3c2[N+](=O)[O-])ccc1O | 7.0% | 11.2µM* | 2.1 | / | -25.7% | -12.1%
CC(=O)NC(c1ccco1)c1ccc2cccnc2c1O (centres undefined) | 0.2% | i | 7.8 | 10µM* | ? | -14.3%
CC(C)c1ccc(N2C(=O)/C(=C/N(C)C)SC2=S)cc1 | 13.1µM* | ? | -18.1 | / | -17.5% | -20.5%
CCCC(=O)N1c2ncnn2C2(CCCCC2)[C@@H]2CCCC[C@@H]21 | -14.6% | i | -17.6 | -15.0% | 0.6% | -0.3%
COc1cc2nccc(Oc3ccc(NC(=O)NC4CC4)c(Cl)c3)c2cc1C(N)=O | / | / | / | 3.43µM* | / | /
COCC(=O)N/N=C/c1ccc(Sc2nc3ccccc3s2)o1 | 10.1% | i | -0.4 | -10.6% | 13.2% | -8.1%
C=CCc1cccc(C=NNC(=O)CN2CCN(Cc3ccccc3)CC2)c1O | / | / | / | 19.3µM* | / | /
Cn1c(SCC(=O)N2c3ccccc3Sc3ccccc32)nc2ccccc21 | 0.1% | i | -4.4 | -3.9% | -8.5% | 11.7%
O=C(O)c1ccc(Nc2nc3ccccc3nc2NS(=O)(=O)c2cccs2)cc1 | -7.1% | i | -8.6 | -0.8% | 3.1% | -1.2%
CC1(C)Cc2c(sc(NC(=O)Cc3ccccc3)c2C#N)C(C)(C)N1 | 8.2% | i | 1.4 | / | -0.5% | -1.8%
CCn1cc(Cl)c(C(=O)N2N=C(c3ccc4ccccc4c3)CC2c2ccccc2O)n1 (centres undefined) | 2.4% | ? | 1.7 | 17.8µM* | 7.08µM* | -44.7%
Cc1ccc(C)c2c(/C=C/c3ccc(N(C)C)cc3)ccnc12 | / | / | 6.6 | / | 17.0% | -42.6%
CN(C)C(=O)Cc1ccc(C(F)(F)F)cc1 | / | / | 1.0 | / | / | /
N=c1n(CCN2CCCC2)c2ccccc2n1CC(O)c1ccco1 (centres undefined) | 3.3% | ? | -12.0 | -11.5% | -1.8% | -2.9%
O=C1C=CC(=O)c2c(O)c(CO)c(CO)c(O)c21 | 9.1% | ? | 19.2 | ? | 11.2µM* | 10µM*
COc1cccc(NC(=O)N2CCCC2)c1 | -3.4% | i | -2.4 | / | 3.1% | 14.6%
COCCn1c(=O)[nH]c2cc(C(=O)N3CCN(c4ccc(F)cc4)CC3)ccc2c1=O | 0.0% | i | -16.7 | -6.9% | ? | -29.0%
O=[N+]([O-])c1cccc2ccc(/C=C/c3ccc(OC(F)F)cc3)nc12 | / | / | 6.2 | / | / | /
C/C(=N\NC(=O)c1cc(-c2cccnc2)nc2ccccc12)c1ccc(O)cc1O | 0.7% | ? | -7.8 | 3.98µM* | -8.6% | -20.1%
O/N=C(\c1ccc(O)cc1O)c1ccccc1F | / | / | -31.3* | / | / | /
C/C(=N\NC(=O)C12CCC(C)(C(=O)O1)C2(C)C)c1ccccc1O (centres undefined) | -6.7% | i | -1.9 | 28.2µM* | ? | -45.2%
O=C(Nc1cccs1)Nc1ccc(Br)cc1F | 11.0% | i | -0.6 | -11.0% | 11.2µM* | -36.5%
CCCCn1c(N)c(N(CC(C)C)C(=O)CCCc2cccs2)c(=O)[nH]c1=O | 1.9% | i | -3.0 | -7.4% | 2.3% | 21.1%
COCCn1c(SCC(=O)c2cc(C)n(C)c2C)nnc1-c1ccc(Cl)cc1 | / | / | -4.5 | / | / | /
SMILES | IDH1 R132H inh | S2 tox | LDHA inh | ATXN2 expr inh | TGFb inhibitor | HepG2 tox
CCN1CCN(C(c2cccnc2)c2c(NC(=O)c3ccco3)sc(C)c2C)CC1 (centres undefined) | -2.7% | i | -5.6 | -12.4% | -4.1% | -5.0%
COc1ccc(NC(=O)Nc2nc(C(N)CC(C)C)cs2)cc1 (centres undefined) | / | i | -4.0 | -35.6% | ? | -44.6%
CCN1CCN(c2oc(-c3ccccc3F)nc2C#N)CC1 | / | / | -30.8* | / | / | /
Cc1ccc(NC(=O)CSc2n[nH]c(-c3ccc(F)cc3)n2)cc1F | -10.2% | / | -6.6 | / | 11.2µM* | -41.5%
CCOC(=O)C(=CNc1cc(C)ccc1-n1cccc1)C(=O)OCC | 4.8% | i | -1.8 | ? | -24.4% | -34.5%
COc1ccc2[nH]c3nc(SCc4nnc(-c5ccc(C)cc5)o4)nnc3c2c1 | 1.5% | / | -1.0 | 20µM* | 9.5% | -2.2%
CC(N)c1csc(NC(=O)Nc2cccc(C(F)(F)F)c2)n1 (centres undefined) | / | ? | -10.5 | ? | ? | 20µM*
CN1CCN(CC(=O)Nc2ccccc2Oc2ccccc2)CC1 | -4.1% | i | -2.3 | / | -28.2% | -21.6%
O=C(CCCl)Nc1nc2c(s1)CCc1ccccc1-2 | 10.9% | ? | 15.1 | ? | ? | 10µM*
O=C(CSc1nnc2ccccn12)NCCc1ccc(F)cc1 | 1.0% | i | -3.5 | 10.1% | 0.1% | -3.3%
Cc1cc(S(=O)(=O)Nc2ccc3oc4c(c3c2)CCCC4)ccc1Cl | -5.9% | ? | -1.4 | ? | 15.8µM* | -97.5%
CS(=O)(=O)N(Cc1ccccc1)c1ccc(C(=O)Nc2cccc(Cl)c2)cc1 | -13.0% | / | -8.6 | 0.0% | 15.8µM* | 11.2µM*
Cc1ccnc(NC(=O)c2cc3ccccc3o2)c1 | 9.2% | i | -4.6 | ? | 0.3% | -44.2%
CCOC(=O)c1c(C)sc2c1N(C(=O)CN(CC)CC)c1ccccc1S2 | 9.3% | ? | 1.7 | -10.3% | -7.0% | -36.3%
Cc1cc(C)c2sc(N(CCCN(C)C)C(=O)c3ccc(Br)s3)nc2c1 | -6.0% | 11.2µM* | 3.4 | 8.91µM* | ? | -77.6%
COc1ccc(C(=O)N=c2nc(-c3ccccc3)n(-c3ccccc3)s2)cc1 | / | / | -0.9 | / | -0.5% | -13.9%
Cc1cc(C(=O)N/N=C/c2cc(Br)ccc2OC(=O)c2ccccc2)n[nH]1 | 0.8% | i | -10.2 | 26.7µM* | -21.1% | -34.5%
